Laboratory results as given in PubChem BioAssay (EPA / NIEHS).
Inconclusive results are not listed. Activity calls are given as the source filed them. The calls were made as follows: active = hit-call score of the fitted dose curve at least 0.9, where 1 is the maximum; inconclusive = response in the unintended direction; inactive = score below 0.9.

target: Retinoic acid receptor RXR-alpha (Homo sapiens) (UniProt P19793); assay: OT_NURR1_NURR1RXRa_0480: Odyssey Thera (OT) 8-hour HEK293T Protein Complementation Assay for Nurr1/retinoid X receptor (RXR) (AID 2283385)
Method in brief: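 HEK293T cells expressing Nurr1 and RXRα fused to reporter fragments were dosed with compound for 8 hours. Complex formation was read as fluorescence intensity and analysed as gain of signal against DMSO as baseline.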

Chain of Retinoic acid receptor RXR-alpha (Homo sapiens) (P19793 whole entry, looked up, the tested form may be a part): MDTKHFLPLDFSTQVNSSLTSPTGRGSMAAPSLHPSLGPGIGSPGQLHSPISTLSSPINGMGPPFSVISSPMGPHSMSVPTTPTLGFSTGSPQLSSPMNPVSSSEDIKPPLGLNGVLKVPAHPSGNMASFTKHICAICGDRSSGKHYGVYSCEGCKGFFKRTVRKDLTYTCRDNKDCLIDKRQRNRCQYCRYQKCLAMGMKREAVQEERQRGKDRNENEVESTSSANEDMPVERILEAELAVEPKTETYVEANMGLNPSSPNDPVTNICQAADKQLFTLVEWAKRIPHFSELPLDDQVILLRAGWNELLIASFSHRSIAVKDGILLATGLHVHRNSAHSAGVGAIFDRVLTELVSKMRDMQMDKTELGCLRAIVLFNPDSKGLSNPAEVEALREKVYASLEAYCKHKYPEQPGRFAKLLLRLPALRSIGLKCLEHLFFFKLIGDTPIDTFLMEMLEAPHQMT

Structure (SMILES)	outcome
CC(C)OC(=O)Nc1ccccc1	inactive
Cc1ccc(N)cc1Cl	inactive
CCOP(=S)(OCC)SCSP(=S)(OCC)OCC	inactive

target: Retinoic acid receptor RXR-alpha (Homo sapiens) (UniProt P19793); assay: OT_NURR1_NURR1RXRa_1440: Odyssey Thera (OT) 24-hour HEK293T Protein Complementation Assay for Nurr1/retinoid X receptor (RXR) (AID 2283386)
Method in brief: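 HEK293T cells were dosed with compound and read 24 h later by fluorescence intensity in a protein-fragment complementation format, where Nurr1–RXRα interaction reconstitutes a split reporter. Activity was fitted as gain of signal relative to DMSO baseline.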

Structure (SMILES)	outcome
COC(=O)c1sccc1S(=O)(=O)NC(=O)Nc1nc(C)nc(OC)n1	inactive
O=C(NCO)NCO	inactive
CC(=O)C=C(C)C	inactive
C=C(C)C#N	inactive
CC(C#N)CCC#N (stereo not drawn)	inactive
CNC	inactive
O=c1[nH]c(=O)[nH]c(=O)[nH]1	inactive
O=S(=O)(c1ccc(Cl)cc1)c1ccc(Cl)cc1	inactive
NNC(=S)NN	inactive
CCC[CH2][Sn]([CH2]CCC)([CH2]CCC)[O]C(=O)c1ccccc1	inactive

target: Peroxisome proliferator-activated receptor gamma (Homo sapiens) (UniProt P37231); assay: OT_PPARg_PPARgSRC1_0480: Odyssey Thera (OT) 8-hour Protein-Complementation Assay for Peroxisome Proliferator-activated Receptor Gamma / SRC-1 Co-activator (AID 2283387);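 also: nuclear to cytoplasmic split Venus YFP fluorescence ratio reporting PPARg SRC-1 interaction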
Method in brief: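 HEK293T transiently transfected with PPARg and SRC-1 fused to Venus YFP fragments, compounds 8 h at 37C. Fixed, Draq5-stained cells imaged; nuclear/cytoplasmic 488 nm fluorescence ratio over at least 350 cells per image; gain fitted versus DMSO.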

Chain of Peroxisome proliferator-activated receptor gamma (Homo sapiens) (P37231 whole entry, looked up, the tested form may be a part): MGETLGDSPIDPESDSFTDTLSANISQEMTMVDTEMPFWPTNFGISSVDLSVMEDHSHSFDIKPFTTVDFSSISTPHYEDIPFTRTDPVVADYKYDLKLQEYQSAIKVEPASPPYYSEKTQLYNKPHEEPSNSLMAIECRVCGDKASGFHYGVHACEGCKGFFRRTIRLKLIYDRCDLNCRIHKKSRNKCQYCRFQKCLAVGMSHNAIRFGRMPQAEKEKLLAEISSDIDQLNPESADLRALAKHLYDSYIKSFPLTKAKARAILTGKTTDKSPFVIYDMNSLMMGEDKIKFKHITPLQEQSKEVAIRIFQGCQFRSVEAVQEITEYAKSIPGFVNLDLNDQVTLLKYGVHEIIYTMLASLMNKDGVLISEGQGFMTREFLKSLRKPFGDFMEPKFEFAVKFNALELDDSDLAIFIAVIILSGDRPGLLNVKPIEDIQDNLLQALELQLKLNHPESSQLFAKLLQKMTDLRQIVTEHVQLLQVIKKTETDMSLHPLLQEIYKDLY

Structure (SMILES)	outcome
COC(=O)c1sccc1S(=O)(=O)NC(=O)Nc1nc(C)nc(OC)n1	inactive
C[C@@H]1C[C@@H]([C@H](O)CC2CC(=O)NC(=O)C2)C(=O)[C@@H](C)C1	inactive
CCN1CCC2(CC1)COc1cc3c(cc12)N(C(=O)c1ccc(-c2ccc(-c4nnc(C)o4)cc2C)cc1)CC3	inactive
CC(C)(OO)c1ccccc1	inactive
CCC(C)(C)c1ccc(O)c(C(C)(C)CC)c1	inactive
O=C(NCO)NCO	inactive
CC(=O)C=C(C)C	inactive
C1CCC(NC2CCCCC2)CC1	inactive
C[C@H]1CCCC(=O)CCC/C=C/c2cc(O)cc(O)c2C(=O)O1	inactive
CC(C#N)CCC#N (stereo not drawn)	inactive
CC(C)(c1ccccc1)c1ccc(O)c(C(C)(C)c2ccccc2)c1	inactive
CC1(C)Cc2cccc(O)c2O1	inactive
CNC	inactive
CC(C)OC(=O)Nc1ccccc1	inactive
O=c1[nH]c(=O)[nH]c(=O)[nH]1	inactive
Cl/C=C\C[N+]12CN3CN(CN(C3)C1)C2	inactive
O=S(=O)(c1ccc(Cl)cc1)c1ccc(Cl)cc1	inactive
Cc1ccc2ccccc2c1C	inactive
Cc1ccc(N)cc1Cl	inactive
O=C(Nc1ccc2[nH]ccc2c1)c1cc2cc(F)ccc2n1Cc1cccc(F)c1	inactive
NNC(=S)NN	inactive
CCC[CH2][Sn]([CH2]CCC)([CH2]CCC)[O]C(=O)c1ccccc1	inactive
CCOP(=S)(OCC)SCSP(=S)(OCC)OCC	inactive
Oc1cccc2cccnc12	inactive

target: Peroxisome proliferator-activated receptor gamma (Homo sapiens) (UniProt P37231); assay: OT_PPARg_PPARgSRC1_1440: Odyssey Thera (OT) 24-hour Protein-Complementation Assay for Peroxisome Proliferator-activated Receptor Gamma/ SRC-1 Co-activator (AID 2283388)
Method in brief: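 Cells carrying the PPARg/SRC-1 fragment-complementation reporter receive compound for 24 hours, are fixed and counterstained with Draq5, then imaged. Increased nuclear relative to cytoplasmic YFP fluorescence above DMSO baseline indicates binding activity.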

Structure (SMILES)	outcome
COC(=O)c1sccc1S(=O)(=O)NC(=O)Nc1nc(C)nc(OC)n1	inactive
CCN1CCC2(CC1)COc1cc3c(cc12)N(C(=O)c1ccc(-c2ccc(-c4nnc(C)o4)cc2C)cc1)CC3	inactive
O=C(NCO)NCO	inactive
CC(=O)C=C(C)C	inactive
C[C@H]1CCCC(=O)CCC/C=C/c2cc(O)cc(O)c2C(=O)O1	inactive
CC(C#N)CCC#N (stereo not drawn)	inactive
CC1(C)Cc2cccc(O)c2O1	inactive
O=S(=O)(c1ccc(Cl)cc1)c1ccc(Cl)cc1	inactive
Cc1ccc2ccccc2c1C	inactive
Cc1ccc(N)cc1Cl	inactive
O=C(Nc1ccc2[nH]ccc2c1)c1cc2cc(F)ccc2n1Cc1cccc(F)c1	inactive
